The source of these data is PubChem BioAssay (Tox21).

A number with no mark means an inactive call. Inconclusive results are not listed. Active and inactive are the calls of the source. Unless noted, the call rests on the fitted dose curve.

A short description of assay [1]: Nuclear factor erythroid 2-related factor 2/antioxidant responsive element (Nrf2/ARE) small molecule agonists: qHTS cell viability counter screen in human keratinocytes (AID 1919968; active means well fitted curve in the direction sought with a large enough effect in the repeat runs; an effect the other way counts as inactive or inconclusive; further: nearly all actives have a fitted effect of over 55% in size). Summed up: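 Fluorescence read-out from CellTiter-Fluor after 1 h at 37 C. Wells held HaCaT-derived ARE-luciferase reporter cells (1,500/well) treated 23 h with DMSO-dissolved compounds. Run in the same wells as the luciferase agonist read.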

A short description of assay [2]: Nuclear factor erythroid 2-related factor 2/antioxidant responsive element (Nrf2/ARE) small molecule agonists: luciferase reporter gene qHTS assay in human keratinocytes (AID 1919969). Further: nearly all actives have a fitted effect of over 35% in size.
Assay [3] deals with Gonadotropin-releasing hormone receptor (Homo sapiens) (UniProt P30968). Briefly: Human gonadotropin-releasing hormone receptor (GnRHR) small molecule agonists, calcium flux assay in GnRHR-HEK293 cells (AID 1920063). Further: nearly all actives have a fitted effect of over 35% in size. Further: potency means the concentration at half of the fitted maximal effect. Summed up:
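Calcium-dye fluorescence, Ex/Em=480/540, recorded every 1 sec over 3 min after compound addition to GnRHR-HEK293 cells. Cells had been seeded 18 hours earlier and dye-loaded for 1 hour at 37 C. Fifteen concentrations, triplicates.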

In assay [4] the target is KiSS-1 receptor (Homo sapiens) (UniProt Q969F8). Briefly: Human kisspeptin (KISS1R) small molecule agonists, calcium flux assay in KISS1R-HEK293 cells (AID 1920064; active means well fitted curve in the direction sought with a large enough effect in the repeat runs; an effect the other way counts as inactive or inconclusive). In short, it runs like this: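 Calcium flux read-out: kinetic fluorescence at Ex/Em=480/540, 1 s intervals over 3 min, after pin-tool compound addition to dye-loaded KISS1R-HEK293 cells. Fifteen concentrations, triplicates.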
Chain of KiSS-1 receptor (Homo sapiens) (Q969F8 whole entry, looked up): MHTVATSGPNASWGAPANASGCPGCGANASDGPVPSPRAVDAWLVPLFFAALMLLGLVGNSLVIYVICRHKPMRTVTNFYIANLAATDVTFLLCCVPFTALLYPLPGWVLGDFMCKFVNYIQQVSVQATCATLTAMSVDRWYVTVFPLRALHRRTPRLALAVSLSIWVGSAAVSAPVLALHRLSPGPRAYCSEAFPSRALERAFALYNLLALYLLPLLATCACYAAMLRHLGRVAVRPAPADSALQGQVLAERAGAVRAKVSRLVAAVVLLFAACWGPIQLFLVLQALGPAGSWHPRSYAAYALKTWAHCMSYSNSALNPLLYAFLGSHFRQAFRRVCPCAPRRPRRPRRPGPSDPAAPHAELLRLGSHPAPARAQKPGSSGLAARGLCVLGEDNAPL

Assay [5] is described as follows: G protein-coupled receptor (GPCR) small molecule agonists, calcium flux assay: HEK293 wild type cell line counter screen (AID 1920065). Summed up: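 Agonist mode; 18 h seeding at 37 C, 1 h dye load at 37 C; compounds pinned from DMSO, ATP as positive control; kinetic fluorescence 480/540 nm, 3 min, 1 s reads; 15 concentrations, triplicate.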
Assay [6] can be described thus: p53 small molecule agonists, cell-based qHTS assay with rat liver microsomes (AID 1963578). In short, it runs like this:
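Fluorescence from a beta-lactamase reporter under a p53 response element was measured after cells had been incubated 16 h at 37 C with test compound and rat liver microsomes plus NADPH (0.5 mg/mL final each).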

Assay [7] is described as follows: p53 small molecule agonists, cell-based qHTS assay with human liver microsomes: qHTS cell viability counter screen (AID 1963579). Further: nearly all actives have a fitted effect of over 45% in size. In short, it runs like this:
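Seed p53RE-bla cells at 4,000 per well; incubate 5 h at 37 C; add compound, human liver microsomes and NADPH; incubate 16 h at 37 C; add CellTiter-Glo; after 30 min at room temperature, read luminescence.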

The nature of assay [8]: p53 small molecule agonists, cell-based qHTS assay with rat liver microsomes: qHTS cell viability counter screen (AID 1963580). Further: nearly all actives have a fitted effect of over 45% in size. Summed up: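 Cytotoxicity counter screen: intracellular ATP measured by CellTiter-Glo luminescence in the same wells as the beta-lactamase reporter read, on HCT-116 p53RE-bla cells exposed 16 h at 37 C to compounds with rat liver microsomes and NADPH, each 0.5 mg/mL final.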

The nature of assay [9]: p53 small molecule agonists, cell-based qHTS assay: qHTS cell viability counter screen (AID 1963581). Further: nearly all actives have a fitted effect of over 45% in size. Summed up: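 Cytotoxicity read-out: ATP-based luminescence (CellTiter-Glo, 30 min RT) measured in the same wells as the p53 reporter assay, HCT-116 p53RE-bla cells, 16 h compound exposure at 37 C.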
Assay [10] addresses 5-hydroxytryptamine receptor 2A (Homo sapiens) (UniProt P28223). As to the kind of experiment: 5-hydroxytryptamine receptor 2A (HTR2A) small molecule antagonists, cell-based qHTS assay (AID 1963586). Further: nearly all actives have a fitted effect of over 45% in size. Further: potency means the concentration at half of the fitted maximal effect. Summed up: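 CHO cells stably expressing human HTR2A were plated for 18 h at 37 C, then loaded with calcium dye for 1 h. Compounds were preincubated 5 min at room temperature before DOI (4 nM solution) was added. Kinetic fluorescence was read for 3 min.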

Assay [11] has the same target. As to the kind of experiment: 5-hydroxytryptamine receptor 2A (HTR2A) small molecule agonists, cell-based qHTS assay (AID 1963587). Further: nearly all actives have a fitted effect of over 30% in size. Further: potency means the concentration at half of the fitted maximal effect. In short, it runs like this: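 CHO cells stably expressing human HTR2A, plated 18 h, loaded with calcium dye 1 h at 37 C. Agonist mode: compounds added and intracellular calcium fluorescence recorded kinetically for 2 min at 1 sec intervals.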

Assay [12] in a line: cAMP Responsive Elements (CRE) small molecule agonists, cell-based qHTS assay (AID 1963590). Summed up: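 Beta-lactamase reporter readout: LiveBLAzer B/G FRET substrate, 2 h at room temperature, added after 3 h compound treatment of CRE-bla HEK 293T cells at 37 C/5% CO2.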
Assay [13] is described as follows: cAMP Responsive Elements (CRE) small molecule antagonists, cell-based qHTS assay (AID 1963591; active means well fitted inhibition curve with a large enough effect in the signal ratio in the repeat runs, not every such curve was filed as active; the % refers to the signal ratio). Summed up:
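HEK293T CRE-bla; 18 h preincubation; compound pin-transfer; NKH477 0.25 uM final, 3 h, 37 C; LiveBLAzer FRET substrate 2 h RT.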

Assay [14] addresses D(2) dopamine receptor (Homo sapiens) (UniProt P14416). Briefly: Dopamine D2 receptor (DRD2) small molecule agonists, cell-based qHTS assay (AID 1963594). Further: nearly all actives have a fitted effect of over 35% in size. In short, it runs like this: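 HEK293 cells stably expressing human DRD2, pre-treated with PDE inhibitor Ro20-1724 (0.1 mM final) and compound 10 min at room temperature, then stimulated with NKH477 (200nM […]) for 30 min. cAMP read by HTRF (665/620 nm).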

For assay [15] the target is unchanged. Briefly: Dopamine D2 receptor (DRD2) small molecule antagonists, cell-based qHTS assay (AID 1963595; active means well fitted inhibition curve with a large enough effect in the signal ratio in the repeat runs, with a control signal flat; the % refers to the signal ratio; further: potency means the concentration at half of the fitted maximal effect). In short, it runs like this: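 Stable D2 receptor HEK293 line, 24 h after seeding. Compound preincubated 10 min, then quinpirole (12 nM) with forskolin analogue NKH477 (200 nM), 30 min, room temperature. Detection by time-resolved FRET of cAMP.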
The target in assay [16] is Muscarinic acetylcholine receptor M1 (Homo sapiens) (UniProt P11229). As to the kind of experiment: Cholinergic receptor muscarinic 1 (CHRM1) small molecule antagonists, cell-based qHTS assay (AID 1963588). Further: nearly all actives have a fitted effect of over 40% in size. Further: potency means the concentration at half of the fitted maximal effect. Summed up: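 Compounds were tested at 15 concentrations in three independent runs. Dye-loaded CHRM1-CHO cells were exposed 5 min at room temperature before stimulation by acetylcholine added at 50nM. Intracellular calcium was read kinetically on FDSS for 3 min.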
Chain of Muscarinic acetylcholine receptor M1 (Homo sapiens) (P11229 whole entry, looked up): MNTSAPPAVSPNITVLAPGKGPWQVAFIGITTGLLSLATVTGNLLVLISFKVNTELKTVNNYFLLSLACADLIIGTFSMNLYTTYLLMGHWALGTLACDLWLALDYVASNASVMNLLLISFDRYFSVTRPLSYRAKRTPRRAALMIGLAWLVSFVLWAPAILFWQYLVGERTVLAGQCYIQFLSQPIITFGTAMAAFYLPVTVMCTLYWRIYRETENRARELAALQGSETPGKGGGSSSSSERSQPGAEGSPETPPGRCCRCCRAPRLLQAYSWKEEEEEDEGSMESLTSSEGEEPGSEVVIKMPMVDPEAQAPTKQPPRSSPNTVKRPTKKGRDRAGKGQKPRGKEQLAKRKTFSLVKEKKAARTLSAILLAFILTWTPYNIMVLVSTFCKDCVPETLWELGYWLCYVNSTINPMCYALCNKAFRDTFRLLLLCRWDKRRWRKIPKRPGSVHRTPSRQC

The target is the same in assay [17]. Briefly: Cholinergic receptor muscarinic 1 (CHRM1) small molecule agonists, cell-based qHTS assay (AID 1963589). Further: nearly all actives have a fitted effect of over 35% in size. In short, it runs like this: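 Calcium flux read-out: kinetic fluorescence at 1 sec intervals after pin-tool compound addition to dye-loaded CHRM1-CHO cells (human M1). Agonist mode; 15 concentrations tested in triplicate independent runs.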
The target in assay [18] is Beta-2 adrenergic receptor (Homo sapiens) (UniProt P07550). Briefly: Adrenergic beta2 receptor (ADRB2) small molecule antagonists, cell-based qHTS assay (AID 1963592). Further: series mostly up to about 92 µM; nearly all actives have a fitted effect of over 50% in size. In short, it runs like this:
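Assay format: CHO-ADRB2 cells, 18-20hr seeding at 37C/5% CO2, then compound plus 1nM isoproterenol agonist mix for 0.5hr RT. Homogeneous time-resolved fluorescence cAMP detection after 1hr, expressed as 665/615 nm ratio.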

Assay [19] can be described thus: p53 small molecule agonists, cell-based qHTS assay (AID 1963582; active means well fitted activation curve with a large enough effect in the signal ratio in the repeat runs, not every such curve was filed as active; the % refers to the signal ratio). Summed up: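 Fluorescence intensity read-out of a beta-lactamase reporter under a p53 response element. Cells were exposed to DMSO-dissolved compounds for 16 h at 37 C, then developed with FRET substrate for 2 h at RT.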

Chain of D(2) dopamine receptor (Homo sapiens) (P14416 whole entry, looked up): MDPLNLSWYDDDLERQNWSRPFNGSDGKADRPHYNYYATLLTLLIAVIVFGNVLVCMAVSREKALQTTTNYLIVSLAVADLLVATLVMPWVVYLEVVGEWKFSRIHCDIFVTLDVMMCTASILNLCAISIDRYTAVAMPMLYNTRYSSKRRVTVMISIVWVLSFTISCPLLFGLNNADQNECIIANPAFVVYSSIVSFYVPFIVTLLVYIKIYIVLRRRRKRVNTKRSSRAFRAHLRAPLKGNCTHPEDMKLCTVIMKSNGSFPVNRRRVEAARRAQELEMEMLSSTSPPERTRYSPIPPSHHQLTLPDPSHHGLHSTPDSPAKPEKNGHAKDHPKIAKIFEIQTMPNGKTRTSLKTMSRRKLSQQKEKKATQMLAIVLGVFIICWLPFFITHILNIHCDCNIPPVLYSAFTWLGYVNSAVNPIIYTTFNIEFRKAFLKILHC
Chain of Gonadotropin-releasing hormone receptor (Homo sapiens) (P30968 whole entry, looked up): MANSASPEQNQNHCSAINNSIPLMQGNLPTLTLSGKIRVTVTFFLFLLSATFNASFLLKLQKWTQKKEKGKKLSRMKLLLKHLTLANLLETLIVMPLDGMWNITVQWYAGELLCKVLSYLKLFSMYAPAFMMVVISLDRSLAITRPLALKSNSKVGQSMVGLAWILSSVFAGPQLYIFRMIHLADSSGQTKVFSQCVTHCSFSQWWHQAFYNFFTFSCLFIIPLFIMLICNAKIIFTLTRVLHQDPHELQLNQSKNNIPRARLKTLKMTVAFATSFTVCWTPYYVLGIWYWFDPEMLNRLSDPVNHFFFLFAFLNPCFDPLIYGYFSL
Chain of 5-hydroxytryptamine receptor 2A (Homo sapiens) (P28223 whole entry, looked up): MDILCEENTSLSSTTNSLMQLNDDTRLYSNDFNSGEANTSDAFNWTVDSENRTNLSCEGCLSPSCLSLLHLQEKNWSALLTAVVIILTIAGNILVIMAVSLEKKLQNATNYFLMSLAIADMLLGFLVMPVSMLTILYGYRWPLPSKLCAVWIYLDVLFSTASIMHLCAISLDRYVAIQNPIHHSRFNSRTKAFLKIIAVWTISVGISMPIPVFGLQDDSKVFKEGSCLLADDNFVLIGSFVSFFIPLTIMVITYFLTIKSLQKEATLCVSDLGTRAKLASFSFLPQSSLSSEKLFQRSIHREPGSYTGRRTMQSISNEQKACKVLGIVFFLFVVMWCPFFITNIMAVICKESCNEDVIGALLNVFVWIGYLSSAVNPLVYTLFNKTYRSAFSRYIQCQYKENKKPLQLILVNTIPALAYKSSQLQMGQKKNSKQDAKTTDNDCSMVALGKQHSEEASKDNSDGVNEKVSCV
Chain of Beta-2 adrenergic receptor (Homo sapiens) (P07550 whole entry, looked up): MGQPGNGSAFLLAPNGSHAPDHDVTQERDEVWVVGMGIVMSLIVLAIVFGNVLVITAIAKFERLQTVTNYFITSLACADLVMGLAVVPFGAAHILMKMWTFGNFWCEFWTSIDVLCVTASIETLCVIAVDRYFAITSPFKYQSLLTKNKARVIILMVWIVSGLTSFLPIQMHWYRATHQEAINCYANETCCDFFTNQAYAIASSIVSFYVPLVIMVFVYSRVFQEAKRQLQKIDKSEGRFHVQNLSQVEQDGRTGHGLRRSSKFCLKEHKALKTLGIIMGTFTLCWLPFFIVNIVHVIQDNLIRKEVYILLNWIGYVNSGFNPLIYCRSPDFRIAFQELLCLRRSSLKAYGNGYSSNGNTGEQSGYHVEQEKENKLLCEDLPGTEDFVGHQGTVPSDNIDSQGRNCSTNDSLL

Regarding `CC(=O)OCC[N+](C)(C)C`, the Potency result in [1], in assay [2], in assay [6], in assay [7], in assay [8] and in assay [9] was “inactive” throughout. In addition, the Potency result in assay [10], in [11], in assay [12], in assay [13], in assay [14] and in assay [15] was “inactive” each time. Besides, the Potency in assay [3] was 6.01 µM (active). The outcome in assay [4] and in [5] was inactive.
For the molecule `COC(=O)CC#N`, the Potency result in [1], in [2], in [3], in [6], in [7] and in assay [8] was “inactive” each time. The Potency result in assay [9], in assay [10], in assay [11], in assay [16], in assay [17] and in assay [12] was “inactive” throughout. Moreover, the Potency entry in [13], in [18], in [14] and in assay [15] was “inactive” throughout. Further, the result in [4] and in assay [5] was inactive.
As to `CN1CCN(C2=Nc3ccccc3Sc3ccc(Cl)cc32)CC1`, the Potency result in assay [1], in [2], in assay [3], in assay [6], in assay [7] and in assay [8] was “inactive” each time. Further, the Potency entry in assay [19], in assay [11], in assay [17], in assay [18] and in assay [14] was “inactive” in each case. Besides, the result in assay [4] and in [5] was inactive. The Potency is 0.0818 µM (active) in assay [10], 1.45 µM (active) in [16] and 5.96 µM (active) in [15].
Regarding `CCOC(=O)CC(C)O` (centres undefined), the Potency entry in [1], in assay [2], in assay [3], in [6], in assay [7] and in assay [8] was “inactive” each time. The Potency result in assay [9], in assay [10], in assay [11], in assay [17], in [12] and in [13] was “inactive” throughout. The Potency result in assay [18], in [14] and in assay [15] was “inactive” in each case. For the same molecule, the result in [4] and in assay [5] was inactive.
For the molecule `CN(C)CCc1c[nH]c2ccc(CS(=O)(=O)N3CCCC3)cc12`, the Potency entry in assay [1], in [2], in assay [3], in [6], in assay [7] and in assay [8] was “inactive” throughout. Also, the Potency entry in assay [9], in assay [19], in assay [16], in assay [17], in assay [12] and in [13] was “inactive” in each case. Besides, the Potency entry in [18], in [14] and in [15] was “inactive” throughout. In addition, the outcome in [4] and in assay [5] was inactive. In assay [11], the Potency was 10.7 µM (active).
Take `Cc1ccc(CCn2c3c(c4cc(Cl)ccc42)CN(C)CC3)cn1`: the Potency entry in assay [1], in assay [2], in assay [3], in [6], in assay [7] and in assay [8] was “inactive” in each case. Also, the Potency result in assay [9], in assay [19], in assay [11], in [16], in assay [12] and in assay [13] was “inactive” in each case. Further, the Potency entry in assay [18], in assay [14] and in assay [15] was “inactive” each time. Also, the outcome in assay [4] and in assay [5] was inactive.
As to `O=Cc1ccc(F)c(Br)c1`, the Potency result in assay [1], in assay [2], in assay [3], in [6], in [7] and in [8] was “inactive” throughout. The Potency result in assay [9], in assay [19], in assay [10], in assay [11], in assay [16] and in [12] was “inactive” each time. Further, the Potency entry in assay [13], in [18], in assay [14] and in assay [15] was “inactive” throughout. Further, the outcome in [4] and in assay [5] was inactive.
In the case of `O=C(c1ccc(O)cc1)c1ccc(Cl)cc1`, the Potency entry in [1], in assay [2], in assay [3], in assay [6], in [7] and in assay [8] was “inactive” in each case. Further, the Potency result in assay [9], in assay [10], in [11], in [16], in [17] and in assay [18] was “inactive” each time. Further, the Potency result in assay [14] is “inactive”. Moreover, the result in assay [4] and in assay [5] was inactive.
